# Columns and labels:
# Experiment in all cases: DAPPL (digital affinity profiling via proximity ligation, sequencing); 10 mM Tris-HCl pH 7.5, 50 mM NaCl, 1 mM DTT, 4% glycerol, room temperature, 30 min; GST-TFs on glutathione beads, 16-mer random dsDNA library, 0.1% formaldehyde crosslink after washing; high values mean tight binding
# FLI1 = biological target: T1, FLI1 (Homo sapiens, UniProt Q01543 1-452); details: protein: recombinant; tags: N-terminal GST; dsDNA, one strand shown
# T1 sequence: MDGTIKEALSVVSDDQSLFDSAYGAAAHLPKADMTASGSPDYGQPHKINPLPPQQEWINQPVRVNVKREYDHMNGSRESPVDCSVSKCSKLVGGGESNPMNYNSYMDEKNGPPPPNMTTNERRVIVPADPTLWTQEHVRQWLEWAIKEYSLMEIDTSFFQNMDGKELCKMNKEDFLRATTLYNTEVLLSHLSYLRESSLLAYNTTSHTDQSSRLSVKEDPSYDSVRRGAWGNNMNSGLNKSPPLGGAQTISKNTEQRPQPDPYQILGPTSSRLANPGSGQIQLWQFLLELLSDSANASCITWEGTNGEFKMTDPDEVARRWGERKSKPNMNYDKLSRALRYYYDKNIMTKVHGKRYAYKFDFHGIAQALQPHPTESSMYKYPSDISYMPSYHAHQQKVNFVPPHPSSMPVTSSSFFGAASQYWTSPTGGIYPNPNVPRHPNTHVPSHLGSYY
# In short: (§1)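 Pools of DNA-barcoded human transcription factors, expressed in yeast as GST fusions on glutathione beads and combined with a tag-only sample, were incubated with 200 nmole of a 16-mer random double-stranded DNA library. Incubation took 30 min at room temperature in Tris/NaCl/DTT/glycerol buffer and was followed by washing, 0.1% formaldehyde crosslinking, proximity ligation (BsaI/T4 ligase, 1 h, 37 °C), PCR amplification and sequencing on an Illumina NextSeq500. Binding signal is the ratio of a hexamer's read frequency for a factor to its frequency for the tag-only sample.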
# ELK1 = biological target: T2, ELK1 (Homo sapiens, UniProt P19419 1-428); details: protein: recombinant; tags: N-terminal GST; dsDNA, one strand shown
# T2 sequence: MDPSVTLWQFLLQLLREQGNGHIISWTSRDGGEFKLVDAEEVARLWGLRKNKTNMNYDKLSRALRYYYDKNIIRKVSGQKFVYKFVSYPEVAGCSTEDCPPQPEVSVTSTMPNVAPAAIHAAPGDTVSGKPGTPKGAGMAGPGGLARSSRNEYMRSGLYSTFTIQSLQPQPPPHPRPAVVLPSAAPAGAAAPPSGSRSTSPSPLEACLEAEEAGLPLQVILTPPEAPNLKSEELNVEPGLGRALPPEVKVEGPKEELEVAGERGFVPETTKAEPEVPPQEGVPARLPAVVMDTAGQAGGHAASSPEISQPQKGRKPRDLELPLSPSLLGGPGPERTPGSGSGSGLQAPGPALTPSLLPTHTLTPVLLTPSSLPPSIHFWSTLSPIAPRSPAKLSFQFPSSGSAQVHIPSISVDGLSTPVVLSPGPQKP
# In short: as §1
# GABPA = biological target: T3, GABPA (Homo sapiens, UniProt Q06546 1-454); details: protein: recombinant; tags: N-terminal GST; dsDNA, one strand shown
# T3 sequence: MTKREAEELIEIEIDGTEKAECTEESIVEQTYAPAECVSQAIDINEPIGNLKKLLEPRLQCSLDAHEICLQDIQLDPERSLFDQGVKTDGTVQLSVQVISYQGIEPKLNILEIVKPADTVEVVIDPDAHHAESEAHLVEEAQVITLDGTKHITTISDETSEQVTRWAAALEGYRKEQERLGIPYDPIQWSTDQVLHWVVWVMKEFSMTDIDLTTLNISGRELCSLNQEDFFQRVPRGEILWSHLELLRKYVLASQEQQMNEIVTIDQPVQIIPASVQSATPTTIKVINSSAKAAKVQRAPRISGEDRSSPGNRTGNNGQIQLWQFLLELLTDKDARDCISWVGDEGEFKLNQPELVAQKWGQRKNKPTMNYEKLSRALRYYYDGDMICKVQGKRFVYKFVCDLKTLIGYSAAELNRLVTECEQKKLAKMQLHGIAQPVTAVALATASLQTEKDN
# In short: as §1
# ERG = biological target: T4, ERG (Homo sapiens, UniProt P11308 1-479); details: protein: recombinant; tags: N-terminal GST; dsDNA, one strand shown
# T4 sequence: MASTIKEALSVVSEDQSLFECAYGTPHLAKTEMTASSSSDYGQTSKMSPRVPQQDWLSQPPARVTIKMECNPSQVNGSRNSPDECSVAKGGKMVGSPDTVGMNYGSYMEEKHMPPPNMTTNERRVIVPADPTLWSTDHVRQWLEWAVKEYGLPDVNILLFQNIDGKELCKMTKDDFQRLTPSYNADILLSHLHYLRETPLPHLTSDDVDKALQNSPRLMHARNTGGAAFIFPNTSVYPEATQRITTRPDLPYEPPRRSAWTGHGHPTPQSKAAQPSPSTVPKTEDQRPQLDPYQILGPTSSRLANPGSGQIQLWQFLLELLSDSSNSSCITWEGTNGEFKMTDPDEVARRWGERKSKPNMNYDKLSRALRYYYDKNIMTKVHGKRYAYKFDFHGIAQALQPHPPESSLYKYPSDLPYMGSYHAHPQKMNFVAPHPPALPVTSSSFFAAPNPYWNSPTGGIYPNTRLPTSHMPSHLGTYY
# In short: as §1
# ELF1 = ELF1 (Homo sapiens, UniProt P32519 1-619); details: protein: recombinant; tags: N-terminal GST; dsDNA, one strand shown
# In short: as §1
# EHF = biological target: T5, EHF (Homo sapiens, UniProt Q9NZC4 1-300); details: protein: recombinant; tags: N-terminal GST; dsDNA, one strand shown
# T5 sequence: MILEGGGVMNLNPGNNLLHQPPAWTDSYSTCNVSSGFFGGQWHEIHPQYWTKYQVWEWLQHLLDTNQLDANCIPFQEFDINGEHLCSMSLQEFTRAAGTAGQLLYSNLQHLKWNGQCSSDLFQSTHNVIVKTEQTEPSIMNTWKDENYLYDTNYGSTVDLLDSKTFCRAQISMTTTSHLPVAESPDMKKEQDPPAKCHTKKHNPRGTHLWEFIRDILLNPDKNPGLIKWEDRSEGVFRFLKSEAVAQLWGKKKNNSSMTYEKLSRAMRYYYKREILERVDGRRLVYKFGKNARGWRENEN
# In short: as §1
# SPI1 = SPI1 (Homo sapiens, UniProt P17947 1-270); details: protein: recombinant; tags: N-terminal GST; dsDNA, one strand shown
# In short: as §1
# SPIB = SPIB (Homo sapiens, UniProt Q01892 1-262); details: protein: recombinant; tags: N-terminal GST; dsDNA, one strand shown
# In short: as §1
# ELK3 = biological target: T6, ELK3 (Homo sapiens, UniProt P41970 1-407); details: protein: recombinant; tags: N-terminal GST; dsDNA, one strand shown
# T6 sequence: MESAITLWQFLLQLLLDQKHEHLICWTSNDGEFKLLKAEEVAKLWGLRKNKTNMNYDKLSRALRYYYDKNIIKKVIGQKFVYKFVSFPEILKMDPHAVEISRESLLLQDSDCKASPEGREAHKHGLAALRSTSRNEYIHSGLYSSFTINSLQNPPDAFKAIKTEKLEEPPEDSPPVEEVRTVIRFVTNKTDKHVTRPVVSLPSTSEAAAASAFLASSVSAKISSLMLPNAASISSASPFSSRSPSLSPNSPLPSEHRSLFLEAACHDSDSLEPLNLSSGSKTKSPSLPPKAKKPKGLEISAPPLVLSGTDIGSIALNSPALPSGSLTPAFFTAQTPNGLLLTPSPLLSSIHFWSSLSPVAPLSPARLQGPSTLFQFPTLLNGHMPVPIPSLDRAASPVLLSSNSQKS
# In short: as §1
# FEV = biological target: T7, FEV (Homo sapiens, UniProt Q99581 1-238); details: protein: recombinant; tags: N-terminal GST; dsDNA, one strand shown
# T7 sequence: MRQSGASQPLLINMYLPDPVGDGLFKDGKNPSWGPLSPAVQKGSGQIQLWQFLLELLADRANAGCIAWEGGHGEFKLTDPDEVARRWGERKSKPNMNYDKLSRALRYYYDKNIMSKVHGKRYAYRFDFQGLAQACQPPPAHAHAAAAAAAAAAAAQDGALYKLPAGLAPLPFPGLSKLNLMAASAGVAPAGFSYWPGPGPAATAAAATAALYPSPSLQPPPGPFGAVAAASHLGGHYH
# In short: as §1
# ETV5 = ETV5 (Homo sapiens, UniProt P41161 1-510); details: protein: recombinant; tags: N-terminal GST; dsDNA, one strand shown
# In short: as §1
# HSF1 = HSF1 (Homo sapiens, UniProt Q00613 1-529); details: protein: recombinant; tags: N-terminal GST; chain copies: 3; dsDNA, one strand shown
# In short: as §1
# SPIC = biological target: T8, SPIC (Homo sapiens, UniProt Q8N5J4 1-248); details: protein: recombinant; tags: N-terminal GST; dsDNA, one strand shown
# T8 sequence: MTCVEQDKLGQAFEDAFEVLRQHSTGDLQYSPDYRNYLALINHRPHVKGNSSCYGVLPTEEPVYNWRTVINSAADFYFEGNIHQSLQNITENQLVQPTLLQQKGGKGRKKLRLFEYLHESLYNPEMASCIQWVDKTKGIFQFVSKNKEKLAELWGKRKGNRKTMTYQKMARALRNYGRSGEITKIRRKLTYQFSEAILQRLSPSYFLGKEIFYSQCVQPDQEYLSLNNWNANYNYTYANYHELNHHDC
# In short: as §1
# ELF4 = ELF4 (Homo sapiens, UniProt Q99607 1-663); details: protein: recombinant; tags: N-terminal GST; dsDNA, one strand shown
# In short: as §1
# ELK4 = biological target: T9, ELK4 (Homo sapiens, UniProt P28324-2 1-405); details: protein: recombinant; tags: N-terminal GST; dsDNA, one strand shown
# T9 sequence: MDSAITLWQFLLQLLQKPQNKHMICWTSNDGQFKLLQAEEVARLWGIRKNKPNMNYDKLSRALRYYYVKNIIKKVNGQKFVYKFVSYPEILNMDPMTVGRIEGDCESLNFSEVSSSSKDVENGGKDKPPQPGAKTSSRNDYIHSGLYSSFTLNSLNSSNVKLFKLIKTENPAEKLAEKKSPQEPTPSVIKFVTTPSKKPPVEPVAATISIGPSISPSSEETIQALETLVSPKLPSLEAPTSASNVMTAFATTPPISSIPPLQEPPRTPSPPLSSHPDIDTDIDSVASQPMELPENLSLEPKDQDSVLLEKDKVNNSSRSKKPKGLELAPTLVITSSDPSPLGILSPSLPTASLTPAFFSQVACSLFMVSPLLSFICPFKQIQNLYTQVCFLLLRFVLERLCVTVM
# In short: as §1
# ETV2 = biological target: T10, ETV2 (Homo sapiens, UniProt O00321 1-342); details: protein: recombinant; tags: N-terminal GST; dsDNA, one strand shown
# T10 sequence: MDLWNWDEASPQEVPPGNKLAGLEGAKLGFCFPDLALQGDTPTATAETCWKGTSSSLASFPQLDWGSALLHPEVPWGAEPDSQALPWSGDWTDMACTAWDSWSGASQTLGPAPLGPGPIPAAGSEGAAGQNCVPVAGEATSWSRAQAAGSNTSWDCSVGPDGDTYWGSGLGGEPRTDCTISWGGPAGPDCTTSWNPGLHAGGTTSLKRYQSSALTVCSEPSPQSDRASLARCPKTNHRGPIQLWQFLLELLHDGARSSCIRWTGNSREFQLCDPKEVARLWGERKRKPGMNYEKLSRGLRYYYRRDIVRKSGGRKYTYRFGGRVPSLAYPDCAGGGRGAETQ
# In short: as §1
# ELF3 = biological target: T11, ELF3 (Homo sapiens, UniProt P78545 1-371); details: protein: recombinant; tags: N-terminal GST; dsDNA, one strand shown
# T11 sequence: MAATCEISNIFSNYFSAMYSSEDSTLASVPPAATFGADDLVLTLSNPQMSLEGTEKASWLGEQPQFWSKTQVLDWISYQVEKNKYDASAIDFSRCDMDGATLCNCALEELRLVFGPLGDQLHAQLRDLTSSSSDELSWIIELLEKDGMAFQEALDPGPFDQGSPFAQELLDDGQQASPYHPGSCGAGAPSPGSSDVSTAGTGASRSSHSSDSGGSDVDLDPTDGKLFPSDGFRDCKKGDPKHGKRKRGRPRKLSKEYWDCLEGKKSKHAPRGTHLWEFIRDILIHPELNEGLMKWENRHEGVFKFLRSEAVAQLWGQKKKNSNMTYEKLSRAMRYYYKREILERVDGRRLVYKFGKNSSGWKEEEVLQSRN
# In short: as §1
# CRX = CRX (Homo sapiens, UniProt O43186 1-299); details: protein: recombinant; tags: N-terminal GST; dsDNA, one strand shown
# In short: as §1
# ETV1 = ETV1 (Homo sapiens, UniProt P50549 1-477); details: protein: recombinant; tags: N-terminal GST; dsDNA, one strand shown
# In short: as §1
# Chain of ELF4 (Q99607 whole entry): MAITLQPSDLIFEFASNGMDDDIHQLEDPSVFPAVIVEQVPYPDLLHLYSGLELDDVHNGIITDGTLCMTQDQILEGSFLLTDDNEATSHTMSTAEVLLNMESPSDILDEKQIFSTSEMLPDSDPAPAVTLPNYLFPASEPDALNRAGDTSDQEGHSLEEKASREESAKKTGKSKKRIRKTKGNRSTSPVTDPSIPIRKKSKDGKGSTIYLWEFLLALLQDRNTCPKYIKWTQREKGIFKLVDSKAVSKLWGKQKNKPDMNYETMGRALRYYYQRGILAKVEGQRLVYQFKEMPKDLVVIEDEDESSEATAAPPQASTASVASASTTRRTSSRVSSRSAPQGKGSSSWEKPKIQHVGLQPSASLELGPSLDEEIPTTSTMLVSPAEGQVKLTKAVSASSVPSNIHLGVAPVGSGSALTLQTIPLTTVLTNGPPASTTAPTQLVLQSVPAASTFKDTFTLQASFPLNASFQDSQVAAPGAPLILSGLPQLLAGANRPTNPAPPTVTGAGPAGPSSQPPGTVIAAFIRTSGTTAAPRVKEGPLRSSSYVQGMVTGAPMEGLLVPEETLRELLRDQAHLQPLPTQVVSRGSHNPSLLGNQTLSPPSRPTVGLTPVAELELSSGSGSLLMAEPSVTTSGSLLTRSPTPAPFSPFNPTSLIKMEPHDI
# Chain of SPIB (Q01892 whole entry): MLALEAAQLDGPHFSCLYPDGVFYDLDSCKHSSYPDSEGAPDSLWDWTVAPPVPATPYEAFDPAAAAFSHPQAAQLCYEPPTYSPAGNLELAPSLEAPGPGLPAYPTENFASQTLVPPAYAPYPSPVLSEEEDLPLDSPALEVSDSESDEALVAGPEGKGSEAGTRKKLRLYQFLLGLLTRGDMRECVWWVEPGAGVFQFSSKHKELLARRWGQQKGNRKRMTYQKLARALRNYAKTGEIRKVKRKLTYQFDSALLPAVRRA
# Chain of ETV5 (P41161 whole entry): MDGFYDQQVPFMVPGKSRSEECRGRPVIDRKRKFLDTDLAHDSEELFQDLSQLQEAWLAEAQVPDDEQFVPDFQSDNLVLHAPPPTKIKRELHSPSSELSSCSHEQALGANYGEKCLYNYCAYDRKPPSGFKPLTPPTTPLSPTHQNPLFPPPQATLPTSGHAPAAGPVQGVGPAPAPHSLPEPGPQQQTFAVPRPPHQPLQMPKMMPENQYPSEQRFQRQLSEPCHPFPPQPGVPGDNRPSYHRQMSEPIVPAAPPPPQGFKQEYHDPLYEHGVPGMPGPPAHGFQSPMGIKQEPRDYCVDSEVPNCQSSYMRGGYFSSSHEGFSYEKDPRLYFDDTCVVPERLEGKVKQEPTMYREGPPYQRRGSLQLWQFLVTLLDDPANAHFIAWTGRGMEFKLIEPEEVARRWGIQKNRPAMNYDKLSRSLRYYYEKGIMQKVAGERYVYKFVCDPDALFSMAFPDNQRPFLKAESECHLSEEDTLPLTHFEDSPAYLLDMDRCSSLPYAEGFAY
# Chain of CRX (O43186 whole entry): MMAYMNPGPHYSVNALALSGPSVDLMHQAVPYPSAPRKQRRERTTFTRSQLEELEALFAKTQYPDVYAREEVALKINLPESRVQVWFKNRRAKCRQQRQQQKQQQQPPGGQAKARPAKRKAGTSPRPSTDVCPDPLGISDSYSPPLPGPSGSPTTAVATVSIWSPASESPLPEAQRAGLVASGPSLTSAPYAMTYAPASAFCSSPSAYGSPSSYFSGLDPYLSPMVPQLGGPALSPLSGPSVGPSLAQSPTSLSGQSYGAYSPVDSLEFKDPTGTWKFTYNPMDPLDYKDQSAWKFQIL
# Chain of HSF1 (Q00613 whole entry): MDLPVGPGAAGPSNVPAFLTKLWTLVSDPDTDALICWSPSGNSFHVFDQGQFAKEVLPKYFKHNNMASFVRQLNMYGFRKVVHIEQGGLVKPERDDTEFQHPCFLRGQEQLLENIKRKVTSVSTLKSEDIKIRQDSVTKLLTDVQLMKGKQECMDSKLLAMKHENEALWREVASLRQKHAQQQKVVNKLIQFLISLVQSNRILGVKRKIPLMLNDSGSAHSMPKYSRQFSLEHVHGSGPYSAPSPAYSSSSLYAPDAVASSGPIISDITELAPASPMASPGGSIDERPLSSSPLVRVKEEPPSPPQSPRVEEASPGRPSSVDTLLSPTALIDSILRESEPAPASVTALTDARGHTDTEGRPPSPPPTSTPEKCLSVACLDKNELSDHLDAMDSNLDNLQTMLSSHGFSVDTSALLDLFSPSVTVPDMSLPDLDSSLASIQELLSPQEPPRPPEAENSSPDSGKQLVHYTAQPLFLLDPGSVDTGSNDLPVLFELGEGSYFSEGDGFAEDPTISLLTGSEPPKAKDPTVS
# Chain of ELF1 (P32519 whole entry): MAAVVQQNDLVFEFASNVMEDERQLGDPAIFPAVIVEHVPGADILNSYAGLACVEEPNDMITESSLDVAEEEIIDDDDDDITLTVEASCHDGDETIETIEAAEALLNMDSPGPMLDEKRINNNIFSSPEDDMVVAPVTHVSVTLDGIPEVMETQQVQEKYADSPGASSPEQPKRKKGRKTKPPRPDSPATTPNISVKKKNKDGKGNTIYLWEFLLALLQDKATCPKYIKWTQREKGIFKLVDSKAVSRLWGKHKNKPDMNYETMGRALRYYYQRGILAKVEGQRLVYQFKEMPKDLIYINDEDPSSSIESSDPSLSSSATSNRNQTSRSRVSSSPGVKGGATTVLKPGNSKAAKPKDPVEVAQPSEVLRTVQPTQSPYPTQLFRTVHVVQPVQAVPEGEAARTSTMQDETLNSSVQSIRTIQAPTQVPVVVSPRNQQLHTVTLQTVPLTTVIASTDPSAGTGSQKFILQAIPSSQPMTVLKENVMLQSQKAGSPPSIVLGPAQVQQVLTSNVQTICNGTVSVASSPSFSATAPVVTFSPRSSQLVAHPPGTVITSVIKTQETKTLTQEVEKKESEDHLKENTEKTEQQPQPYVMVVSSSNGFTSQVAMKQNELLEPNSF
# Chain of ETV1 (P50549 whole entry): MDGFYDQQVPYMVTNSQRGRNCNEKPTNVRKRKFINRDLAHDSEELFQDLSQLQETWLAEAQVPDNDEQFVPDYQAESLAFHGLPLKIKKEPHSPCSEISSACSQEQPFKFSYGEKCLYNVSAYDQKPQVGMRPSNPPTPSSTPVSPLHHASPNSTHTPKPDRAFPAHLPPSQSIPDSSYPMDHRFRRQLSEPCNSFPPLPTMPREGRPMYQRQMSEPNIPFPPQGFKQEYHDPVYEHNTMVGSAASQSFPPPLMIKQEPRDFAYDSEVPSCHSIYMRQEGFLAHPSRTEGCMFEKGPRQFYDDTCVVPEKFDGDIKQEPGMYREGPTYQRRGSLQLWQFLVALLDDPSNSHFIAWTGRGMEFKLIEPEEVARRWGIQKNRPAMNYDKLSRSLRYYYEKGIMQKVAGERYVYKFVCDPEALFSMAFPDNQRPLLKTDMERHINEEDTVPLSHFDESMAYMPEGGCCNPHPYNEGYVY
sequence,measurement,setting,value
TGTTTC,binding signal,FLI1,"1.91 fold enrichment (6-mer frequency, TF over GST control)"
same,binding signal,ELK1,"1.85 fold enrichment (6-mer frequency, TF over GST control)"
same,binding signal,GABPA,"1.59 fold enrichment (6-mer frequency, TF over GST control)"
same,binding signal,ERG,"1.97 fold enrichment (6-mer frequency, TF over GST control)"
same,binding signal,ELF1,"1.8 fold enrichment (6-mer frequency, TF over GST control)"
same,binding signal,EHF,"1.79 fold enrichment (6-mer frequency, TF over GST control)"
same,binding signal,SPI1,"1.69 fold enrichment (6-mer frequency, TF over GST control)"
same,binding signal,SPIB,"1.74 fold enrichment (6-mer frequency, TF over GST control)"
same,binding signal,ELK3,"1.61 fold enrichment (6-mer frequency, TF over GST control)"
same,binding signal,FEV,"1.97 fold enrichment (6-mer frequency, TF over GST control)"
same,binding signal,ETV5,"1.83 fold enrichment (6-mer frequency, TF over GST control)"
same,binding signal,HSF1,"1.43 fold enrichment (6-mer frequency, TF over GST control)"
same,binding signal,SPIC,"1.49 fold enrichment (6-mer frequency, TF over GST control)"
same,binding signal,ELF4,"1.73 fold enrichment (6-mer frequency, TF over GST control)"
same,binding signal,ELK4,"1.55 fold enrichment (6-mer frequency, TF over GST control)"
same,binding signal,ETV2,"1.69 fold enrichment (6-mer frequency, TF over GST control)"
same,binding signal,ELF3,"1.68 fold enrichment (6-mer frequency, TF over GST control)"
same,binding signal,CRX,"1.17 fold enrichment (6-mer frequency, TF over GST control)"
same,binding signal,ETV1,"1.84 fold enrichment (6-mer frequency, TF over GST control)"

# Reference: publication PMC7862700, “An all-to-all approach to the identification of sequence-specific readers for epigenetic DNA modifications on cytosine”
